Results from paper PMC3218832.

target: RELA (p65) subunit of heterodimer;p52 subunit (Homo sapiens;Homo sapiens, UniProt Q04206;Q00653 1-307;4-332); assay: protein binding microarray; high values mean tight binding; settings: dsDNA, one strand shown

| Sequence | binding signal [z-score] |
| --- | --- |
| CAGGATCCCCT | 1.43 |
| AGATTTATCCC | -0.11 |
| CAGTAATTCCC | 0.865 |
| GGAGGTACCCT | 0.0265 |
| GAGAACTTCCT | -0.731 |
| CGAAGCATCCT | -1.09 |
| CAGGACTTCCT | -0.542 |
| GGAGTAATCCC | -0.103 |
| AGGGGATCCCT | 1.95 |
| CGAATATTCCC | 0.929 |
| GGATTCATCCT | -0.991 |
| GAAGTGCTCCT | -1.01 |
| AGGTAGGCCCT | -0.63 |
| CAAAGTCCCCT | 1.67 |
| CGAAGGACCCT | -0.812 |
| AGAGACACCCC | -0.359 |
| GGAGACTTCCC | 0.17 |
| GGGGACACCCC | 2.26 |
| AGAGTATTCCC | 0.292 |

| Sequence | binding signal [z-score] |
| --- | --- |
| CAAGGGGTCCT | -0.546 |
| AGGTGTCCCCC | 1.19 |
| AAGTAGTCCCC | 1.01 |
| GAGATTTTCCT | -0.119 |
| GAAGGAACCCT | -0.818 |
| AGGAATGCCCT | -0.196 |
| CAGTTACTCCT | -0.94 |
| GAATGTTTCCC | 0.797 |
| CAAGAGATCCT | -1.22 |
| AGAATTTCCCC | 2.3 |
| CGGGTATTCCT | 1.06 |
| CAGTGAGTCCC | 0.115 |
| CAGAATACCCT | 0.477 |
| AAAAAGCCCCC | 2.06 |
| GGAAGAACCCC | 1.03 |
| GGAATACTCCC | 0.124 |
| CAGGGCCTCCC | -0.636 |
| AAGATTTCCCC | 2 |
| CAAAGTTTCCT | -0.494 |

target: RELB subunit;p50 subunit (Homo sapiens;Homo sapiens, UniProt Q01201;P19838 120-401;7-356); assay: as above; settings: dsDNA, one strand shown

| Sequence | binding signal [z-score] |
| --- | --- |
| CAGGATCCCCT | 1.79 |
| AGATTTATCCC | -0.291 |
| CAGTAATTCCC | 0.722 |
| GGAGGTACCCT | 0.0938 |
| GAGAACTTCCT | -0.944 |
| CGAAGCATCCT | -1.1 |
| CAGGACTTCCT | -0.897 |
| GGAGTAATCCC | -0.277 |
| AGGGGATCCCT | 1.58 |
| CGAATATTCCC | 0.405 |
| GGATTCATCCT | -1.18 |
| GAAGTGCTCCT | -1.33 |
| AGGTAGGCCCT | -0.647 |
| CAAAGTCCCCT | 2.07 |
| CGAAGGACCCT | -0.928 |
| AGAGACACCCC | -0.257 |
| GGAGACTTCCC | -0.132 |
| GGGGACACCCC | 1.68 |
| AGAGTATTCCC | 0.0188 |

| Sequence | binding signal [z-score] |
| --- | --- |
| CAAGGGGTCCT | -0.595 |
| AGGTGTCCCCC | 1.21 |
| AAGTAGTCCCC | 1.36 |
| GAGATTTTCCT | -0.659 |
| GAAGGAACCCT | -0.996 |
| AGGAATGCCCT | -0.674 |
| CAGTTACTCCT | -0.976 |
| GAATGTTTCCC | 0.422 |
| CAAGAGATCCT | -0.959 |
| AGAATTTCCCC | 2.59 |
| CGGGTATTCCT | 0.353 |
| CAGTGAGTCCC | 0.511 |
| CAGAATACCCT | 0.743 |
| AAAAAGCCCCC | 2.17 |
| GGAAGAACCCC | 0.343 |
| GGAATACTCCC | 0.0318 |
| CAGGGCCTCCC | -0.64 |
| AAGATTTCCCC | 2.3 |
| CAAAGTTTCCT | -0.737 |

target: T1, RELB subunit;p52 subunit (Homo sapiens;Homo sapiens, UniProt Q01201;Q00653 120-401;4-332); assay: as above; settings: dsDNA, one strand shown
T1 sequence 1: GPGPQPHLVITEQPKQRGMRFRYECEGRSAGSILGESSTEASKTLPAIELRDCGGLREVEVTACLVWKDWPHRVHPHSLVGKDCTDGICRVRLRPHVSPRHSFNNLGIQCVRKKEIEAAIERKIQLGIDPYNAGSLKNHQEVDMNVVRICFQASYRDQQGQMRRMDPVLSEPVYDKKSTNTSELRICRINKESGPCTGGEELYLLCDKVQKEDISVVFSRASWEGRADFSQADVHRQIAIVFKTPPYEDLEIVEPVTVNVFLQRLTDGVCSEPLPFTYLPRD
T1 sequence 2: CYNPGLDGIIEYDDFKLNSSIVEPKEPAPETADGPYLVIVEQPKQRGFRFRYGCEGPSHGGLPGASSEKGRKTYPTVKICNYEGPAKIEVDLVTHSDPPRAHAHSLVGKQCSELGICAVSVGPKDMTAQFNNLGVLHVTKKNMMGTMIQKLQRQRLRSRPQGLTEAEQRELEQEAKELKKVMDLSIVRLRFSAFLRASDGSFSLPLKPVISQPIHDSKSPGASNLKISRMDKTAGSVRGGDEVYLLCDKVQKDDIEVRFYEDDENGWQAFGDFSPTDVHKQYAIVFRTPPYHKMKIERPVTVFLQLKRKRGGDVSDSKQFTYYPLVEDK

| Sequence | binding signal [z-score] |
| --- | --- |
| CAGGATCCCCT | 1.65 |
| AGATTTATCCC | -0.135 |
| CAGTAATTCCC | 0.71 |
| GGAGGTACCCT | -0.25 |
| GAGAACTTCCT | -0.781 |
| CGAAGCATCCT | -1.02 |
| CAGGACTTCCT | -0.842 |
| GGAGTAATCCC | -0.368 |
| AGGGGATCCCT | 1.57 |
| CGAATATTCCC | 0.536 |
| GGATTCATCCT | -0.967 |
| GAAGTGCTCCT | -1.22 |
| AGGTAGGCCCT | -0.561 |
| CAAAGTCCCCT | 1.96 |
| CGAAGGACCCT | -0.721 |
| AGAGACACCCC | 0.00668 |
| GGAGACTTCCC | -0.125 |
| GGGGACACCCC | 2.1 |
| AGAGTATTCCC | 0.0238 |

| Sequence | binding signal [z-score] |
| --- | --- |
| CAAGGGGTCCT | -0.354 |
| AGGTGTCCCCC | 1.46 |
| AAGTAGTCCCC | 1.04 |
| GAGATTTTCCT | -0.507 |
| GAAGGAACCCT | -0.793 |
| AGGAATGCCCT | -0.494 |
| CAGTTACTCCT | -0.763 |
| GAATGTTTCCC | 0.655 |
| CAAGAGATCCT | -0.999 |
| AGAATTTCCCC | 2.28 |
| CGGGTATTCCT | 0.712 |
| CAGTGAGTCCC | 0.164 |
| CAGAATACCCT | 0.882 |
| AAAAAGCCCCC | 2.06 |
| GGAAGAACCCC | 0.678 |
| GGAATACTCCC | -0.125 |
| CAGGGCCTCCC | -0.746 |
| AAGATTTCCCC | 2.17 |
| CAAAGTTTCCT | -0.489 |

target: C-Rel subunit;p50 subunit (Homo sapiens;Homo sapiens, UniProt Q04864;P19838 1-285;7-356); assay: as above; settings: dsDNA, one strand shown

| Sequence | binding signal [z-score] |
| --- | --- |
| CAGGATCCCCT | 1.34 |
| AGATTTATCCC | 0.062 |
| CAGTAATTCCC | 1.31 |
| GGAGGTACCCT | -0.0429 |
| GAGAACTTCCT | -0.692 |
| CGAAGCATCCT | -1.65 |
| CAGGACTTCCT | -0.448 |
| GGAGTAATCCC | 0.0858 |
| AGGGGATCCCT | 1.42 |
| CGAATATTCCC | 0.941 |
| GGATTCATCCT | -1.49 |
| GAAGTGCTCCT | -1.67 |
| AGGTAGGCCCT | -1.13 |
| CAAAGTCCCCT | 1.43 |
| CGAAGGACCCT | -1.47 |
| AGAGACACCCC | -0.227 |
| GGAGACTTCCC | 0.335 |
| GGGGACACCCC | 1.26 |
| AGAGTATTCCC | 0.73 |

| Sequence | binding signal [z-score] |
| --- | --- |
| CAAGGGGTCCT | -0.859 |
| AGGTGTCCCCC | 1.14 |
| AAGTAGTCCCC | 1.07 |
| GAGATTTTCCT | 0.14 |
| GAAGGAACCCT | -1.1 |
| AGGAATGCCCT | -0.208 |
| CAGTTACTCCT | -1.08 |
| GAATGTTTCCC | 1.2 |
| CAAGAGATCCT | -1.42 |
| AGAATTTCCCC | 1.85 |
| CGGGTATTCCT | 0.468 |
| CAGTGAGTCCC | 0.393 |
| CAGAATACCCT | 0.496 |
| AAAAAGCCCCC | 1.43 |
| GGAAGAACCCC | 0.685 |
| GGAATACTCCC | 0.28 |
| CAGGGCCTCCC | -0.529 |
| AAGATTTCCCC | 1.73 |
| CAAAGTTTCCT | -0.0288 |
